Bioassay records as filed in PubChem BioAssay.
VLA-4 inh = inhibition in human VLA-4 binding assay, primary screen, VLA-4 allosteric modulator project, MLPCN library, flow cytometry, VLA-4 expressing cells | Integrin alpha-4 (Homo sapiens), P13612 | ligand binding flow cytometry | inhibition, % (about 7 µM as worked out from the volumes in the protocol) | hit rate 0.2% among 330,000 | AID 2557, 2010; in the data active = inhibition above about 50%
Target sequence (P13612 whole entry, looked up): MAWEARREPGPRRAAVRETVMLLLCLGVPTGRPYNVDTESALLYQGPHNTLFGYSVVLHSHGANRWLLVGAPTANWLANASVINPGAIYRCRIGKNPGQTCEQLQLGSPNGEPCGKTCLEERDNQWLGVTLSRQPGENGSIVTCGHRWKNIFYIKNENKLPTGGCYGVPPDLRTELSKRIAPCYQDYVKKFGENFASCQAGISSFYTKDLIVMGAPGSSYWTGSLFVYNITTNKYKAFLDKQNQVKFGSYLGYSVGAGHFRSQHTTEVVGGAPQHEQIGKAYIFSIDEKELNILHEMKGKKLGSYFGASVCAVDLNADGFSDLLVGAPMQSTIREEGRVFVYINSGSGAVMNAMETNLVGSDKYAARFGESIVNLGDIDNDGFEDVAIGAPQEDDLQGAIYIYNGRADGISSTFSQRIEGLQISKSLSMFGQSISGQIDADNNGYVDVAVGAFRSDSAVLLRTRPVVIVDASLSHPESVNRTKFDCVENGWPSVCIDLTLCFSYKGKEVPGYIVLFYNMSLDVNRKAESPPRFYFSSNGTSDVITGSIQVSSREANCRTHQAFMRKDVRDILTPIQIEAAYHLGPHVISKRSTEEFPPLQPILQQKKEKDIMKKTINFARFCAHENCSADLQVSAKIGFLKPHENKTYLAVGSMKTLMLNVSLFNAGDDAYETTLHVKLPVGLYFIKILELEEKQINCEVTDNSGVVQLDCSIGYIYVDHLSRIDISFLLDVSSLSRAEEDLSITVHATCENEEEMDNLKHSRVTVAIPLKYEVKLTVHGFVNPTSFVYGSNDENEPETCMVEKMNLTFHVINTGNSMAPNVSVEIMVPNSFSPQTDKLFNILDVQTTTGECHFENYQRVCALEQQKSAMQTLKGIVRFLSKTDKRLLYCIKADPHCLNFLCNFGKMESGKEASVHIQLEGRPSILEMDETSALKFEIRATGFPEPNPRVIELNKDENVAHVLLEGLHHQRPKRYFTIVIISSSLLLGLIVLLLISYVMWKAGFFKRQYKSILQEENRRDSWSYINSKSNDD
MEKK2mut PB1 HTS = MEK5 binding signal on mutant MEKK2 PB1, primary screen, biochemical, multiplex bead flow cytometry, Alexa488-MEK5; Alexa488-MEK5 binding to MEKK2 mutant; hit rate 0.35% among 290,000; percent response, % at 10 µM; AID 1530, 2009; in the data active = percent response above about 24%, passing the limit was not always enough
MEKK2wt PB1 HTS = modulators of MEK5 binding to wildtype MEKK2, primary screen, biochemical, multiplex bead flow cytometry, Alexa488-MEK5 | binding response (% of control), % at 10 µM | hit rate 1.1% among 290,000 | AID 1531, 2009 | Alexa488-MEK5 binding to MEKK2 WT; actives lie on both sides | Mitogen-activated protein kinase kinase kinase 2 (Homo sapiens), Q9Y2U5; in the data active = binding response below about 67% or above about 130%
MEKK3 PB1 HTS = modulators of MEKK3-MEK5 PB1 binding, primary screen, biochemical, wildtype MEKK3, multiplex bead flow cytometry, Alexa488-MEK5. hit rate 1.4% among 290,000. Mitogen-activated protein kinase kinase kinase 3 (Homo sapiens), Q99759. binding response (% of control), % at 10 µM. bead-based flow cytometry, Alexa488-MEK5 binding to MEKK3; actives lie on both sides; 0 = blocked by unlabeled MEK5, 100 = vehicle;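 active = binding response more than 3 SD above or below the average of its plate-row segment, actives on both sides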;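 also: Alexa488 bead fluorescence after subtracting the streptavidin-only scavenger bead signal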
MEKK2wt confirm = modulators of MEK5 binding to wildtype MEKK2, confirmation, biochemical, single concentration, multiplex bead flow cytometry; shares compounds with MEKK3 PB1 HTS; Alexa488-MEK5 binding to MEKK2 WT; actives lie on both sides; binding response (% of control), % at 10 µM; hit rate 2.4% among 5,900; AID 1892, 2009; in the data active = binding response below about 16% or above about 210%; inactive = in between
MEKK2mut-MEK5 = mutant MEKK2 PB1-MEK5 binding signal retest – biochemical, single concentration, multiplex bead flow cytometry, confirmation. Alexa488-MEK5 binding to MEKK2 mutant. percent response, % at 10 µM. shares compounds with MEKK3 PB1 HTS. hit rate 2% among 5,900; in the data active = percent response mostly above about 71%, no sharp cut-off; inactive = mostly below about 38%;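 also: higher means compound restores mutant binding toward wildtype level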
MEKK3-MEK5 inh = MEKK3 wild-type PB1 binding to MEK5, inhibitors, confirmation, biochemical, bead multiplex flow cytometry, single concentration, wildtype. shares compounds with MEKK3 PB1 HTS. Alexa488-MEK5 binding to MEKK3; active compounds read low. binding response (% of control), % at 10 µM. hit rate 1.8% among 5,900;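 active = binding response below 72% of control, or above a set upper limit, though filed actives all read lower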;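 also: lower values mean stronger disruption of MEK5 binding to MEKK3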
A number is an active result; i = inactive; ? = inconclusive; nt = no result given; [ ] = dose if it differs, or a comment. Compounds with a hit are over-represented: about 2.2% of the library has one in this group of screens.

SMILES | VLA-4 inh | MEKK2mut PB1 HTS | MEKK2wt PB1 HTS | MEKK3 PB1 HTS | MEKK2wt confirm | MEKK2mut-MEK5 | MEKK3-MEK5 inh
CCCCCNCC(=O)Nc1cccc(C(=O)Nc2cccc(C(F)(F)F)c2)c1 | i | i | 174.0 | i | i | i | i
COc1ccc(CN(CCc2ccccc2)Cc2ccccc2)cc1OC | i | i | i | i | nt | nt | nt
O=C(Oc1ccc(OC(=O)c2ccco2)c(S(=O)(=O)c2ccc(Br)cc2)c1)c1ccco1 | i | i | i | i | nt | nt | nt
O=C(OCc1nc2ccccc2s1)c1ccc([N+](=O)[O-])o1 | i | i | i | i | nt | nt | nt
COc1ccc(OC)c(CN2CCN(Cc3cccc4ccccc34)CC2)c1 | i | i | i | i | nt | nt | nt
Cc1ccc(C(=O)CNc2ccc(Cl)cc2)cc1 | i | i | 1.0[inhibitor] | 1.0[inhibitor] | i | i | i
Cc1ccc(NC(=O)CN(C)C(=O)CN2C(=O)NC(C)(c3ccccc3)C2=O)cc1 (configuration not stated) | i | i | i | 79[inhibitor] | i | i | i
O=C(CSc1nc2ncc(Cl)cc2[nH]1)NCC(=O)Nc1ccc(F)c(F)c1F | i | i | i | i | nt | nt | nt
O=C(CCS(=O)(=O)c1cccs1)N1CCN(c2ccc(F)cc2)CC1 | i | i | i | 122 | i | i | 71
COc1ccc(-c2oc3ncnc(NCCCN4CCOCC4)c3c2-c2ccc(OC)cc2)cc1 | i | i | 138.0 | i | i | i | i
Cc1ccc(OC(=O)CCC(=O)Nc2ccc(C)c(C)c2)cc1 | i | nt | nt | nt | nt | nt | nt
CN(C)c1cc[n+](CC(=O)c2ccc(Br)cc2)cc1 | i | i | i | i | nt | nt | nt
N#Cc1c(SCC(=O)Nc2ccccc2)nsc1SCC(=O)Nc1ccccc1 | i | i | i | i | nt | nt | nt
Cc1nn(CC2CC2)c(=O)n1-c1cccc(Cl)c1 | i | i | i | 154 | i | i | i
N#CCCN(Cc1ccccc1)C(=O)Nc1ccc(F)cc1 | i | i | i | i | nt | nt | nt
c1ccc(-n2nnnc2Oc2cccc3cccnc23)cc1 | i | i | -8.0[inhibitor] | 0.0[inhibitor] | i | i | i
CC(C)CC(N=Cc1c(O)c2ccccc2oc1=O)C(=O)O (configuration not stated) | i | i | i | 73[inhibitor] | i | i | i
CCOc1cccc(CNCc2ccc(C(=O)O)cc2)c1 | i | i | i | 50[inhibitor] | i | i | i
Cc1cc(NC(=O)c2cc(-c3ccncc3)nc3ccccc23)ccc1Br | i | nt | nt | nt | nt | nt | nt
NNc1cc(C(=O)O)ccc1Cl | i | i | 61[inhibitor] | 55[inhibitor] | i | i | i
COc1ccc2c(c1)c(C(C)=O)c(C)n2-c1ccccc1 | i | i | i | 76[inhibitor] | i | i | i
CC(c1ccccc1)N1CCN(C(=O)CCl)CC1 (configuration not stated) | i | i | i | i | nt | nt | nt
COc1cc(N2CCCC2)c(OC)cc1/C=C(/C#N)c1ccc(F)cc1 | i | i | 53[inhibitor] | i | i | i | i
CCCCN(CC)CCCNC(=O)c1cc2c(-c3ccc(OC)c(OC)c3)nn(C)c2s1 | i | i | 135 | i | i | i | i
Clc1cccc(CN2CCC(Cc3ccccc3)CC2)c1 | i | i | i | i | nt | nt | nt
SMILES | VLA-4 inh | MEKK2mut PB1 HTS | MEKK2wt PB1 HTS | MEKK3 PB1 HTS | MEKK2wt confirm | MEKK2mut-MEK5 | MEKK3-MEK5 inh
CNC(=O)C1CC(=O)N(c2ccc(OCC(=O)NCc3ccccc3)cc2)C1 (configuration not stated) | i | i | ? | ? | nt | nt | nt
Cc1cc2nncn2c2ccccc12 | i | i | i | 78[inhibitor] | i | i | i
Cc1ccc(S(=O)(=O)N(C)C)cc1NC(=S)NNC(=O)C1CC1 | i | i | i | 131.0 | i | i | i
CCOC(=O)c1ccc(N2C(=O)Cc3ccccc3C2=O)cc1 | i | i | i | i | nt | nt | nt
CCOc1cc(/C=N/NC(N)=O)cc(Br)c1OCC(=O)Nc1ccccc1C | i | i | i | 122.0 | i | i | i
Cc1sc2ncnc(N3CCC(C(=O)Nc4nc(-c5cccs5)cs4)CC3)c2c1C | i | nt | nt | nt | nt | nt | nt
COc1ccc(C(CC(=O)N2CCOCC2)c2c(O)cc(OC)cc2OC)cc1 (configuration not stated) | i | i | 165 | 133 | i | i | i
COc1ccccc1C(=O)Nc1ccnn1C1CCN(Cc2ccc3nonc3c2)CC1 | i | i | i | i | nt | nt | nt
CCN1CCN(c2nc(-c3ccccc3)nc3ccccc23)CC1 | i | i | i | 142 | i | i | i
O=c1ccnc(Nc2ccc3c(c2)OCCO3)[nH]1 | i | i | i | i | nt | nt | nt
CCn1c(/N=C/c2ccccc2NS(=O)(=O)c2ccc(C)cc2)nc2ccccc21 | i | i | i | 137 | i | i | i
COc1ccc(CC(=O)OCC(=O)NCc2ccccc2Cl)cc1 | i | i | i | 151 | i | i | i
CN(CCOc1ccc(-c2ccn(S(=O)(=O)c3cccc4ccccc34)n2)cc1)c1ccccn1 | i | i | 2.0[inhibitor] | 1.0[inhibitor] | i | i | i
CCc1ccc(NC(=O)C2CCC(CNC(=O)[C@@H]3Cc4ccccc4CN3)CC2)cc1 (some centres not stated) | i | i | i | i | nt | nt | nt
COc1ccccc1NC1=NCC(=O)N1Cc1ccccc1 | i | 47 | i | i | i | i | i
Cc1cccn2c(=O)nc(SCC(=O)N3CCN(c4ccccc4)CC3)nc12 | i | nt | nt | nt | nt | nt | nt
O=C(CSc1nnc(CNc2ccc(F)cc2)o1)OC1CCCCC1 | i | i | 2.0[inhibitor] | 2.0[inhibitor] | i | i | i
COC(=O)CCC(=O)OC1(C)C(=O)C=C2C=C(C3CC3)N(Cc3ccc4c(c3)OCO4)C=C2C1=O (configuration not stated) | i | i | -7.0[inhibitor] | i | i | i | i
CC[C@H](C)C(N)c1cn(C(CCCN=C(N)N)C(=O)N2CCNCC2)nn1 (some centres not stated) | i | nt | nt | nt | nt | nt | nt
CCOc1cccc2sc(N(CCCN(C)C)C(=O)c3ccc(S(=O)(=O)N4CCc5ccccc5C4)cc3)nc12 | i | 49 | 200 | i | 305 | 126 | i
